In the library only some 9.3% were active in any assay of this set; here they are far more common.
SMN2 splice enh = qHTS Assay for Enhancers of SMN2 Splice Variant Expression | HEK293 SMN2-luciferase splicing reporter, luminescence, 30-36 h | Potency, µM (titrated, usually from 46.1 µM), without a hit: at the highest dose activity change, positive = activation, hits mostly activators | 210,000 compounds, 2.8% hits; further: % of control where 0% means no effect; nearly all actives have a fitted effect of over 55% in size
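qHTS luciferase splicing reporter: luminescence rises when SMN2 exon 7 is included in transfected HEK293 cells. Compound exposure lasted 30-36 h at 37C, with 4.5 mM final sodium butyrate as control, followed by a ONE-Glo read.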
NPC1 prom act = qHTS Assay for NPC1 Promoter Activators | 320,000 compounds, 2.4% hits | AID 485313, 2010 | Potency, µM (top dose mostly 9.22 µM), without a hit: at the highest dose activation, actives largely listed as activators | Huh7 NPC1 promoter luciferase reporter, 24 h; further: % of control where 0% means no effect; nearly all actives have a fitted effect of over 60% in size
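NPC1 promoter–luciferase Huh7 cells; 24 h compound; luminescence.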
ELG1 genotox = qHTS screen for small molecules that induce genotoxicity in human embryonic kidney (HEK293T) cells expressing luciferase-tagged ELG1. HEK293T ELG1-luciferase reporter, luminescence, 16 h. Potency, µM (titrated, usually from 46 µM), inactives show at the top dose activity change, positive = activation, usual class: activators. 330,000 compounds, 1.3% hits. AID 504466, 2011; further: % of control where 0% means no effect; nearly all actives have a fitted effect of over 60% in size
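HEK293T cells expressing luciferase-tagged ELG1 were treated with compound or DMSO for 16 hr at 37°C. Luciferase activity was then read after 30 min with ONE-Glo at room temperature; rising signal flags genetic stress.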
ELG1 DNA repair = qHTS screen for small molecules that inhibit ELG1-dependent DNA repair in human embryonic kidney (HEK293T) cells expressing luciferase-tagged ELG1; 330,000 compounds, 2.3% hits; Potency, µM (series often up to 46.1 µM), without a hit: top-dose activity change, negative = inhibition, usual class: inhibitors; HEK293T ELG1-luciferase reporter, luminescence, 16 h; DNA damage induced by 5-fluorouridine; AID 504467, 2011; further: on the % scale 0 is the no-effect control and ±100 the full control effect; nearly all actives have a fitted effect of over 55% in size
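Quantitative HTS, concentration-response format. 2,000 cells/well co-treated with 5-fluorouridine and compound, 16 hr in 5% CO2 at 37 °C; ONE-Glo luminescence read after 30 min.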
Rab9 prom act = qHTS Assay for Rab9 Promoter Activators; Huh7 Rab9 promoter-luciferase reporter, luminescence, 24 h; Potency, µM (doses to about 9.22 µM), without a hit: at the highest dose activation, negative = inhibition, usual class: activators; 320,000 compounds, 2.8% hits; further: % of control where 0% means no effect; nearly all actives have a fitted effect of over 60% in size
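Cell-based reporter: Huh7 stable for Rab9 promoter-driven luciferase, plated in reduced-serum medium with 10% FBS at 1500 cells/well, compound-treated 24 h at 37 °C, luminescence read after 10 min reagent.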
FLuc counter = qHTS profiling assay for firefly luciferase inhibitor/activator using purifed enzyme and Km concentrations of substrates (counterscreen for miR-21 project). Luciferin 4-monooxygenase (Photinus pyralis), P08659. purified FLuc, Km substrates, luminescence inhibition. Potency, µM (highest dose often 57.5 µM), for the others: top-dose activity change, negative = inhibition, actives largely listed as inhibitors. 360,000 compounds, 6.9% hits. AID 588342, 2011;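 further: plate controls were vehicle for no effect and reference inhibitor for full effect; nearly all actives have a fitted effect of over 55% in size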
Target sequence (P08659 whole entry, looked up): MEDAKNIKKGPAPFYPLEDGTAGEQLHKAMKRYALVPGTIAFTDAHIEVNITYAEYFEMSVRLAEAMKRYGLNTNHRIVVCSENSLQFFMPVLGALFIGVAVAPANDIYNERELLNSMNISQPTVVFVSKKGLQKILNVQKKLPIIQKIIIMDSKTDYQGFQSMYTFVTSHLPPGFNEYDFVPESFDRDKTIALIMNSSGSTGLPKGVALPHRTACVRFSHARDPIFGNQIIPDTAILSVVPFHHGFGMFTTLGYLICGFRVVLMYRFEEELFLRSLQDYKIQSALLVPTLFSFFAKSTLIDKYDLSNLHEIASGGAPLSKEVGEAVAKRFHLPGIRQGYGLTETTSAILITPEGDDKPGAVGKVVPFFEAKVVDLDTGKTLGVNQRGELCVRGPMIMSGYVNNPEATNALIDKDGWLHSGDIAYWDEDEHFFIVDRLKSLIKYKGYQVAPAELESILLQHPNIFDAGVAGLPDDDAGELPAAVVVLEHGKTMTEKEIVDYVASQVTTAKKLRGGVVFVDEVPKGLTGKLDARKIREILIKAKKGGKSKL
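Purified P. pyralis luciferase, 10 nM final, with Km-level 10 uM D-luciferin and 10 uM ATP in 50 mM Tris acetate pH 7.5, 10 mM Mg acetate, 0.01% Tween-20, 0.05% BSA; 6-point qHTS titration about 60 µM downward; luminescence read.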
An asterisk follows results filed as active; ? = inconclusive; . = no result given; [ ] = dose if it differs, or a comment. The call rests on the fitted dose curve; in most records, active means well fitted curve in the direction sought with a large enough effect; inconclusive means small, poorly fitted or top-dose-only effect, or another doubt; inactive means no such curve, though single readings can be large; an effect the other way counts as inactive or inconclusive. Potency means the concentration at half of the fitted maximal effect.

SMILES	SMN2 splice enh	NPC1 prom act	ELG1 genotox	ELG1 DNA repair	Rab9 prom act	FLuc counter
O=C(N/C(=C/c1cccnc1)C(=O)N1CCCCCC1)c1ccccc1	.	3.1%	0.9%	-1.5%	1.5%	0.6%
COc1ccc(/C=C2\SC(N)=NC2=O)cc1	.	1.8%	3.6%	-11.3%	24.9%	15.1µM*
O=C(Nc1cccc([N+](=O)[O-])c1)c1ccc(-c2ccccc2)cc1	2.2%	12.2%	5.2%	29.0%	25.8%	-16.0%
CC(C)=CCN1CCN(Cc2ccc(C)s2)CC1CCO (centres undefined)	-4.9%	0.3%	-0.7%	2.0%	-3.7%	-13.9%
CC(=O)c1c(C)[nH]c(C(=O)OCn2nnc3ccccc3c2=O)c1C	.	-1.1%	-8.9%	18.4µM*	-11.8%	0.2%
Cc1ccc2sc(N3CCN(C(=O)CCS(=O)(=O)c4ccc(F)cc4)CC3)nc2c1C	.	.	.	.	.	-14.0%
Cc1ccc(C(=O)N/N=C\C2CC=CCC2)cc1[N+](=O)[O-] (centres undefined)	.	1.1%	2.5%	1.6%	-7.8%	-19.1%
Cc1cc(Cl)ccc1OCC(=O)NNC(=O)c1cccnc1	.	0.6%	-3.8%	0.0%	16.8%	19µM*
C/C(Cl)=C/Cn1c(N2CCCC2)nc2c1c(=O)n(C)c(=O)n2C	-16.0%	-5.2%	-6.1%	?	-1.7%	6.2%
Cc1sc(NC(=S)NC(=O)c2ccc(C(C)(C)C)cc2)c(C#N)c1C	?	-4.3%	-0.4%	?	-1.7%	-11.4%
O=C(COc1ccc(Cl)cc1Cl)NNC(=O)c1cccnc1	.	4.5%	15.3%	15.6%	8.5%	5.36µM*
CCOc1ccc(NC(=O)c2ccc3c(=O)n(-c4ccc(OC)cc4OC)c(=S)[nH]c3c2)cc1	.	-8.9%	?	8.2µM*	-12.3%	?
C[C@@H]1[C@H]2CCCC[C@H]2CN(C(=O)OC(C)(C)C)[C@@H]1CC(=O)c1ccccc1	.	.	-5.1%	0.5%	.	.
CC1(C)OC2CCN3C(C(O)COS3(=O)=O)C2O1 (centres undefined)	.	3.3%	-0.4%	6.1%	4.7%	0.5%
COc1ccc(N2CC(NC(=O)N3CCN(C(=O)c4ccco4)CC3)CC2=O)cc1OC (centres undefined)	.	-0.8%	-1.8%	?	0.3%	-0.2%
CCOC(=O)c1cccc(NC(=O)CCc2nnc3ccc(N4CCCCC4)nn23)c1	.	-2.5%	-0.3%	-8.3%	-2.6%	2.0%
Cc1ccc(NC(=S)N/N=C/c2c(C)[nH]c3ccccc23)cc1	-27.1%	0.3%	0.7%	2.8%	-0.8%	19µM*
O=C(Nc1ccc(S(=O)(=O)Nc2cnc3ccccc3n2)cc1)c1cccc(OC(F)F)c1	.	0.9%	-13.1%	-1.9%	-3.7%	?
COc1ccccc1-c1cn[nH]c1-c1ccc(OCc2ccccc2)cc1O	.	-3.4%	-0.3%	?	-9.8%	-4.7%
COCC1CCN(Cc2nc(-c3ccc4c(c3)OCO4)no2)C1 (centres undefined)	.	?	?	?	2.82µM*	?
Cc1ccccc1-c1cc(C(=O)NCc2ccc(OC(F)(F)F)cc2)n(CC2CC(c3cccnc3)=NO2)n1 (centres undefined)	.	.	-9.0%	18.3µM*	.	.
Cc1cccc(OCCn2nnc3ccccc32)c1C	.	?	?	?	26.6%	16.9µM*
O=C(Nc1ccc2c(c1)OCO2)C1COc2ccccc2O1 (centres undefined)	?	?	?	?	2.82µM*	16.9µM*
O=S(=O)(c1ccccc1)c1nc(-c2cccs2)oc1NCc1cccnc1	.	-4.0%	-1.1%	?	-1.0%	.
O=C(N/N=C/c1ccccn1)c1ccco1	1.4%	4.8%	6.3%	20.0%	1.6%	?
SMILES	SMN2 splice enh	NPC1 prom act	ELG1 genotox	ELG1 DNA repair	Rab9 prom act	FLuc counter
Cc1c(NC(=O)c2cccc3c(Cl)cccc23)cccc1-c1nc2ccccc2o1	-1.0%	.	.	.	.	3.9%
O=C(COc1ccccc1[N+](=O)[O-])Nc1ccc2c(c1)OCO2	12.6µM*	2.51µM*	9.2µM*	?	2.24µM*	4.78µM*
O=C(Nc1ccc(F)cc1)c1ccc2nsnc2c1	.	?	8.9%	?	?	13.5µM*
C=CCN1C(=O)/C(=C\c2cccc(OC(=O)c3ccco3)c2)SC1=S	.	-9.3%	16.0%	11.4%	1.2%	0.0%
COc1ccccc1C(=O)Nc1ccc(N2CCCCC2)cc1	17.8µM*	?	2.91µM*	?	3.98µM*	2.69µM*
O=C(c1nc2nc(-c3cccs3)cc(C(F)(F)F)n2n1)N1CCN(Cc2ccccc2)CC1	6.2%	-5.4%	-2.1%	-29.9%	-11.1%	3.0%
O=C(Nc1ccccc1)C1=C[C@@H](C2CC2)C[C@@H](OCCCCO)O1	.	0.0%	?	?	1.0%	16.9µM*
CC[C@]1(O)C[C@@H]2CN(CCc3c([nH]c4ccccc34)[C@@](C(=O)OC)(c3cc4c(cc3OC)N(C)C3[C@]45CCN4CC=C[C@](CC)(C45)[C@@H](OC(C)=O)[C@]3(O)C(=O)OC)C2)C1 (some centres undefined)	-28.2%	.	.	.	.	.
CN(C)c1ccc(N=Cc2nc(-c3ccccc3)oc2OC(=O)c2cccc(Cl)c2)cc1	11.2µM*	?	?	?	4.47µM*	?
O=C(Nc1ccc(N2CCCC2)cc1)c1cccc(Cl)c1	.	0.316µM*	1.16µM*	?	0.251µM*	0.675µM*
CCc1nc(SCC(=O)Nc2nnc(CC)s2)c2c(=O)n(C)c(=O)n(C)c2n1	.	-4.1%	-9.3%	16.4µM*	-10.1%	2.8%
COc1ccc(CN2CCC(n3nccc3NC(=O)c3ccc4c(c3)OCO4)CC2)cc1C	.	0.2%	-0.4%	1.7%	3.5%	-5.0%
Cc1ccc(C)c(C(=O)COC(=O)CCN2C(=O)C3C4CCC(C4)C3C2=O)c1 (centres undefined)	.	-5.4%	2.4%	-14.0%	1.9%	12µM*
CCOC(=O)c1c(C2CC2)csc1NC(=O)COC(=O)c1cc(OC)c(OC)cc1[N+](=O)[O-]	-8.7%[1.84 µM]	0.2%	-0.9%	13µM*	-1.5%	3.2%
O=C(NCc1ccc(F)cc1)C1CCCCN1S(=O)(=O)c1ccc(F)cc1 (centres undefined)	.	.	.	.	.	2.2%
CCOC(=O)Cn1cnc2scc(-c3ccc(C)c(C)c3)c2c1=O	.	0.0%	-11.4%	?	-3.0%	5.7%
CCc1nc2oc3ccc(C)cc3c(=O)c2cc1C(=O)OC	.	3.55µM*	?	?	3.55µM*	3.01µM*
CCCCN1C(=O)CC(Nc2ccc(CC)cc2)C1=O (centres undefined)	?	12.3%	16.4µM*	?	24.7%	13.5µM*
CN(C)CCCNc1oc(-c2ccc(Cl)cc2)nc1C#N	8.6%	3.0%	1.4%	?	-3.8%	-10.8%

Source: PubChem
